Screens from PubChem.
PfG6PD inh: PfG6PD enzyme inhibitors, primary screen, biochemical, fluorescence intensity, uHTS. PfGluPho enzyme, NADPH resazurin-diaphorase fluorescence. inhibition, % at 20 µM. 350,000 tested, 0.78% active. AID 504690, 2011;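 active = inhibition reaching at least a set limit at 20 µM in the primary screen, cut at about 59% in these data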
APOBEC3G inh: APOBEC3G DNA deaminase inhibitors, primary screen, biochemical, fluorescence, single-stranded DNA substrate, uHTS. DNA dC->dU-editing enzyme APOBEC-3G (Homo sapiens), Q9HC16. recombinant A3G, ssDNA deamination FAM/TAMRA fluorescence. inhibition, % at 20 µM. 330,000 tested, 0.28% active;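 active = inhibition of at least 40% at 20 µM, with no more than 30% in the related APOBEC3A deaminase screen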
Target sequence (Q9HC16 whole entry, looked up): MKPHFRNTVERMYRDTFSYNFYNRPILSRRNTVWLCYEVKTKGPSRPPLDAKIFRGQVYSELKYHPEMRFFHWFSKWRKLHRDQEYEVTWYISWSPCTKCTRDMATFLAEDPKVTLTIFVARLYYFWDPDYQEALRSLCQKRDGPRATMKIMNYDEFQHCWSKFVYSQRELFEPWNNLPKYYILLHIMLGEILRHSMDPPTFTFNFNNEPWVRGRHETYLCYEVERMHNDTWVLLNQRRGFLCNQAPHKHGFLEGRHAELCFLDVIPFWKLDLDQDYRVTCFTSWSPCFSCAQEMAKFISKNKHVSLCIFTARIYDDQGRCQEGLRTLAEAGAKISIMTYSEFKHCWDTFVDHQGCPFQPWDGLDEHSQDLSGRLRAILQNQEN
H9c2 TAG inh: inhibitors of triacylglycerol accumulation, primary screen, cell-based, uHTS, fluorescence, H9c2; H9c2 cells, Nile Red lipid (TAG) fluorescence; cells loaded with 200 µM oleic acid; inhibition, % at 12.5 µM; 230,000 tested, 0.66% active; AID 651582, 2012;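 active = pattern-corrected inhibition of lipid staining of at least 50% with the nuclear-stain viability signal not falling by more than 50%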
Cardio protect: cardioprotection against H2O2-induced cell death, primary screen, uHTS, H9c2 cells, ATPLite luminescence; H9c2 cardiomyocytes, H2O2 injury protection, 2 h; protection from H2O2 cell death, % at 20 µM; 360,000 tested, 0.63% active;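 active = compounds giving at least 50% protection of heart cells from peroxide-induced death in the single-dose screen, raw or plate-pattern-corrected value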
APOBEC3A inh: APOBEC3A ssDNA deaminase inhibitors, primary screen, selectivity assay for APOBEC3G inhibitor project, biochemical, FAM/TAMRA oligo cleavage fluorescence; recombinant A3A, FAM/TAMRA ssDNA deamination fluorescence; inhibition, % at 20 µM; 330,000 tested, 0.41% active; AID 493011, 2011;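 active = at least 40% inhibition at 20 µM here, with at most 30% in a related deaminase screen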
Target sequence (P31941 whole entry, looked up): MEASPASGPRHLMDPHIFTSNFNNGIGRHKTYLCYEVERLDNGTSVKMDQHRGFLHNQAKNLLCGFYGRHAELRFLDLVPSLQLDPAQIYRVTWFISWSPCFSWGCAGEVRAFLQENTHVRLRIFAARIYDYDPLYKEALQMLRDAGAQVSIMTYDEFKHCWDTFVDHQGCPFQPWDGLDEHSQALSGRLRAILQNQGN
NadD block: inhibitors of S. aureus NadD, primary screen, biochemical, colorimetric, uHTS | Nicotinate-nucleotide adenylyltransferase NadD (Staphylococcus aureus N315) | inhibition, % at 20 µM | 360,000 tested, 0.78% active | purified NadD enzyme, colorimetric absorbance read-out; in the data active = inhibition above about 26%
APOBEC3A confirm: APOBEC3A deaminase inhibitors, retest, confirmation, selectivity assay for APOBEC3G inhibitor project, biochemical, single concentration, fluorescence readout; shares compounds with APOBEC3A inh; recombinant A3A, ssDNA deaminase UDG fluorescence assay; inhibition, % at 20 µM; 1,400 tested, 63% active;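 active = inhibition reaching a set limit, 80% of the first screen's cutoff, at 20 µM in any replicate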
UDG ctr A3A: E. coli UDG inhibitors, confirmation, counter-screen for APOBEC3A inhibitor project, biochemical, single concentration, fluorescence, FAM/TAMRA oligo; inhibition, % at 20 µM; shares compounds with APOBEC3A inh; UDG counterscreen, FAM/TAMRA uracil oligo fluorescence; 1,000 tested, under 10 active; call rule not given here
Numbers stand for hits. The list is not random: actives were taken first. Their share in the collection is about 2.9%.

`Cc1cc2ccccn2c1C(=O)c1ccc(N/N=C/c2ccc(C(=O)O)cc2)c([N+](=O)[O-])c1` gave PfG6PD inh inactive, H9c2 TAG inh inactive, Cardio protect inactive and NadD block inactive.
For Cc1cccc(C(=O)Nc2ccc(S(=O)(=O)N3CCOCC3)cc2C)c1 the results were PfG6PD inh inactive, APOBEC3G inh inactive, H9c2 TAG inh inactive, Cardio protect inactive, APOBEC3A inh 43, NadD block inactive, APOBEC3A confirm 52 and UDG ctr A3A inactive.
For CCN(CC(=O)Nc1c(F)cccc1F)C(=O)c1nn(C)c(=O)c2ccccc12 the results were PfG6PD inh inactive, APOBEC3G inh inactive, H9c2 TAG inh inactive, Cardio protect inactive, APOBEC3A inh inactive and NadD block inactive.
COc1ccc(/C=N/Nc2ccc([N+](=O)[O-])cc2)cc1Cn1cc([N+](=O)[O-])cn1 was read as PfG6PD inh inactive, APOBEC3G inh inactive, H9c2 TAG inh inactive, Cardio protect inactive, APOBEC3A inh inactive and NadD block inactive.
`COc1ccc2oc(C(=O)OCC(=O)N(C)CC(=O)Nc3ccc(F)cc3)c(C)c2c1` gave PfG6PD inh inactive, APOBEC3G inh inactive, H9c2 TAG inh inactive, Cardio protect inactive, APOBEC3A inh inactive and NadD block inactive.
CCOC(=O)CC(NS(=O)(=O)c1ccc2[nH]cc(C(=O)O)c(=O)c2c1)c1ccc(OCC)c(OC)c1 (stereo not drawn) was read as PfG6PD inh inactive, APOBEC3G inh inactive, Cardio protect inactive, APOBEC3A inh 47, NadD block inactive and APOBEC3A confirm 33.
Screening CCCCc1c(C)nc2ccc(OC)cc2c1SCCC(=O)O returned PfG6PD inh inactive, APOBEC3G inh inactive, H9c2 TAG inh inactive, Cardio protect inactive, APOBEC3A inh 42.0, NadD block inactive and APOBEC3A confirm inactive.
`Cc1ccccc1/C=C/c1cc[n+](C)cc1` gave PfG6PD inh inactive, APOBEC3G inh inactive, H9c2 TAG inh inactive, Cardio protect inactive, APOBEC3A inh 58.6, NadD block inactive, APOBEC3A confirm 72.7 and UDG ctr A3A inactive.
For Cn1c(=O)cc(OCC(=O)NCCCN2CCN(c3ccccc3F)CC2)c2ccccc21 the results were PfG6PD inh inactive, APOBEC3G inh inactive, Cardio protect inactive, APOBEC3A inh inactive and NadD block inactive.
`COc1ccc(N(CC(=O)NCC(C)C)S(=O)(=O)c2ccccc2)cc1` gave PfG6PD inh inactive, APOBEC3G inh inactive, H9c2 TAG inh inactive, Cardio protect inactive, APOBEC3A inh 41, NadD block inactive and APOBEC3A confirm inactive.
Screening O=C(NCCCO)c1cc([N+](=O)[O-])cc2c1C=Cc1ccccc1O2 returned PfG6PD inh inactive, APOBEC3G inh inactive, Cardio protect inactive, APOBEC3A inh 47, NadD block inactive and APOBEC3A confirm inactive.
Cc1ccc(Nc2nc(-c3ccc(S(=O)(=O)N4CCCC4)cc3)cs2)cc1C was read as PfG6PD inh inactive, APOBEC3G inh inactive, Cardio protect inactive, APOBEC3A inh 87.4, NadD block inactive, APOBEC3A confirm inactive and UDG ctr A3A inactive.
Screening COc1cccc(/C=C(/C#N)c2ccc(F)cc2)c1OCc1cccc(C(=O)O)c1 returned PfG6PD inh inactive, APOBEC3G inh inactive, Cardio protect inactive, APOBEC3A inh inactive and NadD block inactive.
`COc1cc(CNc2ccc(N3CCOCC3)cc2)cc(Br)c1OC` gave PfG6PD inh inactive, APOBEC3G inh inactive, H9c2 TAG inh inactive, Cardio protect inactive, APOBEC3A inh inactive and NadD block inactive.
Screening COc1ccc(/C=N\NC(=O)c2ccccc2)cc1COc1ccccc1 returned PfG6PD inh inactive, APOBEC3G inh inactive, H9c2 TAG inh inactive, Cardio protect inactive, APOBEC3A inh inactive and NadD block inactive.
COc1cc(-c2cc(C(=O)Nc3ccncc3)c3ccccc3n2)cc(OC)c1OC was read as PfG6PD inh inactive, APOBEC3G inh inactive, H9c2 TAG inh inactive, Cardio protect inactive, APOBEC3A inh inactive and NadD block inactive.
CC(C)[C@H](NC(=O)Cc1ccccc1)C(=O)OCc1cc(=O)n2c(n1)sc1ccccc12 was read as PfG6PD inh inactive, APOBEC3G inh inactive, H9c2 TAG inh inactive, Cardio protect inactive, APOBEC3A inh 43, NadD block inactive and APOBEC3A confirm inactive.
For CC(C)(C)c1cc(C(=O)NNC(=O)Nc2ccccc2)n(Cc2ccccc2)n1 the results were PfG6PD inh inactive, APOBEC3G inh inactive, H9c2 TAG inh inactive, Cardio protect inactive, APOBEC3A inh 61.1, NadD block inactive, APOBEC3A confirm inactive and UDG ctr A3A inactive.
`CN(Cc1nc2ccccc2c(=O)[nH]1)C(=O)c1ccc(S(=O)(=O)N2CCCC2)cc1` gave PfG6PD inh inactive, APOBEC3G inh inactive, H9c2 TAG inh inactive, Cardio protect inactive, APOBEC3A inh inactive and NadD block inactive.
For CN(CC(=O)NC1CCN(Cc2ccccc2)CC1)S(=O)(=O)c1ccc(Br)s1 the results were PfG6PD inh inactive, APOBEC3G inh inactive, Cardio protect inactive, APOBEC3A inh inactive and NadD block inactive.
`Cc1cc(Br)ccc1NC(=O)CN(C)C(=O)Cn1c(=O)cnc2ccccc21` gave PfG6PD inh inactive, APOBEC3G inh inactive, H9c2 TAG inh inactive, Cardio protect inactive, APOBEC3A inh 66.3, NadD block inactive, APOBEC3A confirm 52.2 and UDG ctr A3A inactive.
Screening CCn1nc(NC(C)=O)c2cc3cccc(C)c3nc21 returned PfG6PD inh inactive, APOBEC3G inh inactive, Cardio protect inactive, APOBEC3A inh 76.5, NadD block inactive, APOBEC3A confirm 64.5 and UDG ctr A3A inactive.
`CC(=O)NNS(=O)(=O)c1ccccc1[N+](=O)[O-]` gave PfG6PD inh inactive, APOBEC3G inh inactive, Cardio protect inactive, APOBEC3A inh 47, NadD block inactive, APOBEC3A confirm inactive and UDG ctr A3A inactive.
COc1ccc(C(CNC(=O)Cc2c(F)cccc2Cl)N2CCCCC2)cc1 (stereo not drawn) was read as PfG6PD inh inactive, APOBEC3G inh inactive, H9c2 TAG inh inactive, Cardio protect inactive, APOBEC3A inh inactive and NadD block inactive.
COc1ccc(C(=O)Nc2cc(OC)c(NC(=O)Nc3ccccc3)cc2OC)cc1 was read as PfG6PD inh inactive, H9c2 TAG inh inactive, Cardio protect inactive and NadD block inactive.
